# Assay outcomes as filed in PubChem BioAssay.
# CBFb-RUNX1 inh: blocks binding between human CBF-beta and RUNX1; Potency, µM (doses to about 59.8 µM), for the others: at the highest dose activity, negative = inhibition, usual class: inhibitors; AID 1477; AlphaScreen CBFb-His/RUNX1-biotin binding, biochemical; 230,000 tested, under 10 active; Q01196+Q13951; further: % of control where 0% means no effect
#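 His-tagged CBF-beta and biotinylated RUNX1 (30 nM each) were premixed 20 min at room temperature, exposed to compound for 15 min, then given nickel-chelate and streptavidin AlphaScreen beads (50 ng each). After 90 min, AlphaScreen signal was read.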
# PNC assembly inh: blocks assembly of the perinucleolar compartment. PC3M PTB-GFP, PNC prevalence imaging, 16 h; hits give low values. activity change (PNC), negative = inhibition, % at 10 µM. 140,000 tested, 3.1% active. AID 2417;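 active means readout at or below -70, meaning at least 70% loss of cells showing the perinucleolar compartment, a nuclear body marking cancer cells; inconclusive means readout between -30 and a set limit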;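 further: plate controls were DMSO wells for no effect and camptothecin positive control wells for full effect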
#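 Compounds are pinned in duplicate onto adhered PC3M cells stably expressing GFP-tagged PTB and incubated 16 h at 37 C. Cells are then fixed, nuclei stained with Hoechst, and PNC-positive cells counted.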
# HPGD block: HPGD (human) dehydrogenase inhibition | P15428 | purified HPGD, NADH fluorescence kinetic, PGE2 substrate | Potency, µM, for inactives: at the top dose activity change, negative = inhibition, most hits filed as inhibitors | 150,000 tested, 4.3% active; active means well fitted inhibition curve with a large enough effect, not every such curve was filed as active; inconclusive means small, poorly fitted or top-dose-only effect, or another doubt; inactive means no such curve, though single readings can be large or run the other way; further: potency means the concentration at half of the fitted maximal effect; on the % scale 0 is the no-effect control and ±100 the full control effect
# Target sequence (P15428 whole entry, looked up): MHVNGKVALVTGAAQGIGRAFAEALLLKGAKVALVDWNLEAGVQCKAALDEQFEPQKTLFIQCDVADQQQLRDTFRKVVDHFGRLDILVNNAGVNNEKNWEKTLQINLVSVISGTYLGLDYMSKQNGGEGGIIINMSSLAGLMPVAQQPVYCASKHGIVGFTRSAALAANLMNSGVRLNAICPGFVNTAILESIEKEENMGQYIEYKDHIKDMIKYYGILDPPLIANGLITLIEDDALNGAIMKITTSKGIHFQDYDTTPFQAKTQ
#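 NADH formation kinetics: reaction with 30 uM PGE2 and 1 mM NAD+ (final), 20 nM enzyme, Tris-HCl pH 8 with Tween 20, after 15 min compound preincubation at room temperature. Fluorescence change, last versus first of five reads.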
# HTT aggregate: reduces HttQ103-GFP aggregates in PC12 cells; PC12 HttQ103-GFP aggregates, Acumen cytometry, 40 h; Potency, µM (titrated, usually from 46.1 µM), without a hit: at the top dose activity change, negative = inhibition, hits mostly inhibitors; 220,000 tested, 1.1% active; further: potency means the concentration at half of the fitted maximal effect; on the % scale 0 is the no-effect control and ±100 the full control effect; nearly all actives have a fitted effect of over 60% in size
#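 Multiplexed with ATP-based cell death, this channel scores GFP aggregates in PC12 cells expressing inducible HTTex1-Q103-GFP. Induction used 100 nM tebufenozide; compounds were tested in concentration series.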
# HTT cytoprotect: cytoprotection in Huntington HTT-Q103 PC12 cell model. PC12 HTT-Q103 induced, cytoprotection, ATP luminescence, 40 h. Potency, µM (highest dose often 56.4 µM), inactives show cytoprotection (ATP increase), hits mostly activators. 230,000 tested, 0.14% active. AID 1471; further: potency means the concentration at half of the fitted maximal effect; % of control where 0% means no effect; nearly all actives have a fitted effect of over 45% in size
#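 PC12 cells stably carrying ecdysone-inducible Htt exon 1 (Q103)–GFP were induced with 100 nM tebufenozide (final) alongside library compounds in a dose series. Cytoprotection was scored as retained ATP by ATPlite luminescence.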
# ALDH1A1 block: inhibitors of human aldehyde dehydrogenase 1A1 | 220,000 tested, 7.3% active | P00352 | Potency, µM (highest dose often 75.3 µM), inactives show at the highest dose activity, negative = inhibition, actives largely listed as inhibitors | Purified ALDH1A1, NADH fluorescence, propionaldehyde substrate; active means well fitted inhibition curve with a large enough effect, not every such curve was filed as active; inconclusive means small, poorly fitted or top-dose-only effect, or another doubt; inactive means no such curve, though single readings can be large or run the other way;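 further: potency means the concentration at half of the fitted maximal effect; plate controls were no enzyme wells and a reference inhibitor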
# Target sequence (P00352 whole entry, looked up): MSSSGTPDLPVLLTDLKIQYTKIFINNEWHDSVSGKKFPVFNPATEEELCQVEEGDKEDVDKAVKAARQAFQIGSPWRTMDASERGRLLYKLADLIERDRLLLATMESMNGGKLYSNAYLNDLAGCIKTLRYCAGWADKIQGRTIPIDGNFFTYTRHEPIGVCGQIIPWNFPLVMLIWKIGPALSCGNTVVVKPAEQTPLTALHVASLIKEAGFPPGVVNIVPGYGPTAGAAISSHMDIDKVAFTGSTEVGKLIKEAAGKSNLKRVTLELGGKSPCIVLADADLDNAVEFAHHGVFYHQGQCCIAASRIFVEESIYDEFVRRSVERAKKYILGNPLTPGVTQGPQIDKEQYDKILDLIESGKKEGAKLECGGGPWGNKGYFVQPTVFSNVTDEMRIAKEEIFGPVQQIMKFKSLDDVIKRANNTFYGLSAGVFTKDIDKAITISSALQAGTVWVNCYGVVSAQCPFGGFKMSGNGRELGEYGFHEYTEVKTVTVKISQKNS
# Active calls of the source: *; ? = inconclusive; nt = no result shown; [ ] = dose if it differs, or a comment. A selection: hits, their analogues and other compounds. The true share with any hit is near 11%. Unless noted, the call rests on the fitted dose curve; in most records, active means well fitted curve in the direction sought with a large enough effect; inconclusive means small, poorly fitted or top-dose-only effect, or another doubt; inactive means no such curve, though single readings can be large; an effect the other way counts as inactive or inconclusive.
SMILES,CBFb-RUNX1 inh,PNC assembly inh,HPGD block,HTT aggregate,HTT cytoprotect,ALDH1A1 block
Cc1ccc(-n2c(C)cc(/C=C3/C(=O)NC(=O)N(C)C3=O)c2C)cc1,-10.2%,-84.6*,-1.9%,-0.1%,17.0%[0.074 µM],?
Cc1onc(-c2ccccc2)c1C(=O)NC1C(=O)N2C(C(=O)O)C(C)(C)S[C@@H]12 (some centres not stated),12.5%,nt,-6.5%,nt,-51.7%,-10.7%
CCOC(=O)C1=C(N)Oc2ccccc2C12C(=O)N(CC(=O)OC)C(CC(=O)OC)=C2C(=O)OC (configuration not stated),-0.1%,10.5,-1.8%,-12.0%,-5.6%,1.26µM*
N#CC(C#N)=Cc1ccc(C=C(C#N)C#N)cc1,10.1%,nt,nt,-21.4%[9.22 µM],-32.9%[10 µM],0.355µM*
N[C@H](Cc1ccc2oc3cc(=O)c4ccccc4c-3nc2c1)C(=O)O,nt,nt,-10.4%,nt,-10.5%[10 µM],?
CC(=O)N1C[C@@H]2C[C@H](C1)c1cccc(=O)n1C2,nt,nt,nt,nt,-11.8%,nt
CC(C)(C)c1[nH]nc2c1C(c1ccoc1)C(C#N)=C(N)O2 (configuration not stated),-0.6%,-21.8,-16.7%,8.5%,10.5%,15.8µM*
CN1C(=O)C(=Cc2coc3ccccc3c2=O)C(=O)N(C)C1=O,?,nt,nt,0.9%[9.22 µM],1.3%[10 µM],0.891µM*
Cc1ccc(N2C(=O)NC(=O)/C(=C\C=C\c3ccco3)C2=O)cc1,-29.2%,nt,nt,8.7%[9.22 µM],-29.5%[10 µM],nt
Oc1ccccc1-c1ccccc1,20.3%[21.7 µM],nt,?,11.0%,?,17.8µM*
CCCN1CC[C@@H]2c3cc(O)ccc3CC[C@H]21,nt,nt,nt,nt,15.8%[1.9 µM],nt
COC1=CC(=O)O[C@@H](/C=C/c2ccccc2)C1,17.4%[21.7 µM],nt,-9.5%,nt,-32.2%,12.6µM*
C[C@@H]1O[C@@H](O[C@H]2C[C@@H](O)[C@]3(CO)[C@@H]4[C@@H](O)C[C@]5(C)[C@H]([C@@H]6COC(=O)C6)CC[C@@]5(O)[C@H]4CC[C@@]3(O)C2)[C@H](O)[C@H](O)[C@@H]1O,nt,nt,nt,nt,6.9%[1.9 µM],nt
O=C(c1cc(-c2cccnc2)nc2ccc(Cl)cc12)N1CCC2(CC1)OCCO2,2.7%,7.9,-9.3%,6.3%,-4.3%,7.08µM*
CN1C(=O)/C(=C\c2ccc(N3CCCCC3)o2)C(=O)NC1=S,12.2%,?,-18.3%,-13.1%,-18.9%[10 µM],?
CC(C)CON=O,-5.3%[21.7 µM],nt,-0.9%,nt,-14.7%,31.6µM*
O=NN(CCO)CCO,6.2%[21.7 µM],nt,-6.7%,nt,-6.8%,?
CCOP(=S)(OCC)Oc1ncn(-c2ccccc2)n1,4.8%,nt,nt,nt,nt,nt
COc1ccc(-n2c(SCCN(C)C)nc3ccccc3c2=O)cc1,6.5%,nt,nt,19.7%[9.22 µM],-10.4%[10 µM],nt
CC(C)Br,2.7%[21.7 µM],nt,-3.4%,nt,-10.2%,10.1%
CCOC(=O)c1ccc(N2C(=O)CC(N3CCC(O)(c4ccc(Br)cc4)CC3)C2=O)cc1 (configuration not stated),3.4%,50.3,?,-25.9%,2.0%[10 µM],1.58µM*
CN1C(=O)/C(=C/c2ccc(N3CCCCCC3)o2)C(=O)NC1=S,7.2%,0.0,-19.8%,?,-11.6%[10 µM],?
COc1cc(/C=C2\C(=O)NC(=O)N(c3ccccc3)C2=O)c([N+](=O)[O-])cc1OC,1.6%,nt,nt,12.5%,-19.9%,?
COc1ccc(/C=C/C2=CCN(C)CC2)cc1,2.9%,nt,nt,18.3%[9.22 µM],9.4%[10 µM],25.1µM*
CN1CCN(Cc2ccccc2Sc2ccccc2)CC1,4.1%,-86.0*,-5.7%,20.9%,nt,6.3%
SMILES,CBFb-RUNX1 inh,PNC assembly inh,HPGD block,HTT aggregate,HTT cytoprotect,ALDH1A1 block
O=C(N/N=C/c1c(O)n(-c2ccccc2)c(=S)[nH]c1=O)c1ccccc1,-0.8%,nt,nt,23.1%[9.22 µM],-4.6%[10 µM],nt
COc1ccc(/C=C2\C(=O)NC(=S)N(C)C2=O)cc1C,-9.8%,nt,nt,2.2%[9.22 µM],3.3%[10 µM],7.94µM*
Cc1ccc(/C=C2\C(=O)NC(=O)N(CCc3ccc(F)cc3)C2=O)o1,3.7%,?,3.55µM*,-9.0%,19.9%[10 µM],5.01µM*
N#CC(C#N)=NNc1ccc(S(N)(=O)=O)cc1,-5.2%,nt,nt,-13.5%[9.22 µM],0.1%[10 µM],nt
COc1ccc(OC)c([C@H](O)[C@H](C)N)c1,15.3%[21.7 µM],nt,-2.5%,nt,0.6%[40.3 µM],8.9%[20.9 µM]
NCCNC[C@@H](N)CCCN=C(N)N[N+](=O)[O-],13.1%,nt,nt,nt,nt,nt
N#CC(C#N)=Cc1ccc([N+](=O)[O-])c(O)c1,?,nt,15.8µM*,nt,-28.9%,15.8µM*
NC(N)=NC(=O)c1nc(Cl)c(N)nc1N,5.6%,-114.6*,?,?,?,0.9%
[Cl][Pd][Cl].[S-]C1=C2N=CN[C-]2[NH+]=C[N-]1.[S-]c1ncnc2[nH]cnc12,nt,nt,0.6%,nt,nt,-11.2%[13.5 µM]
C[C@]12CC[C@@H]3[C@H](CCC4=CC(=O)CC[C@]43C)[C@]1(O)CC[C@@]2(O)C(=O)CO,nt,nt,-6.7%,nt,2.6%[10 µM],7.5%[13.5 µM]
CCCCC/C=C\C/C=C\C/C=C\C/C=C\CCCC(=O)Nc1ccc(O)cc1,15.0%,nt,35.5µM*,nt,?,?
C=C1CC[C@H](O)C/C1=C/C=C1\CCC[C@]2(C)[C@H]1CC[C@H]2[C@@H](C)CCCC(C)C,nt,nt,-5.1%,nt,-66.0%[17.1 µM],-14.3%[20.9 µM]
O=C(N/N=C\C1C(=O)NC(=S)N(c2ccccc2)C1=O)c1ccc(O)cc1 (configuration not stated),?,nt,nt,-16.8%,-51.6%,10µM*
CC(C)CCn1c(N)c(C(=O)NCc2cccs2)c2nc3ccccc3nc21,10.6%,34.7,?,-32.4%,-39.4%,?
COc1cc([C@@H](O)CN)ccc1O,nt,nt,nt,nt,-2.1%[1.9 µM],nt
C[C@H](N)Cc1c[nH]c2ccc(OCc3cccs3)cc12,-1.8%[21.7 µM],nt,-12.5%,nt,-24.9%,-5.4%
O=C=NCCCCN=C=O,-3.9%,nt,nt,nt,nt,nt
Cc1cc(/C=C2\C(=O)NC(=O)N(Cc3ccccc3)C2=O)c(C)n1-c1ccc(Cl)c(C(=O)O)c1,-9.2%,-1.9,17.8µM*,-6.9%,nt,?
CC1CCC/C=C/C2CC(O)CC2C(O)/C=C/C(=O)O1 (configuration not stated),4.7%,16.0,-11.2%,1µM*,-80.1%,3.6%
